Measured values reported in PubChem BioAssay (NCI).
This is part of a sample that, as a whole, favours compounds with a hit. Of some 83,000 tested, about 20% had one in any assay.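 Assay: single dose, 48 h. Readout: percent growth (0 = no net growth; negative = cell death). Active: <10.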 Unmarked numbers belong to inactive results. Calls of active or inactive are those of the source.

Tests used:
Assay in all cases: NCI-60 one-dose screen, 48 h (100 = growth as untreated, 0 = no growth, -100 = all killed)
Details in all cases: 10 µM unless noted
[1] = system: NCI-H23 lung
[2] = system: NCI-H226 lung
[3] = system: NCI-H322M lung
[4] = system: HOP-62 NSCLC
[5] = system: NCI-H460 lung
[6] = system: HOP-92 NSCLC
[7] = system: NCI-H522 lung
[8] = system: A549/ATCC NSCLC
[9] = system: 786-0 renal
[10] = system: COLO 205 colon
[11] = system: DU-145 prostate
[12] = system: K-562 leukemia
[13] = system: MALME-3M melanoma
[14] = system: MDA-MB-231 breast
[15] = system: RXF 393 renal
[16] = system: SF-268 CNS
[17] = system: SF-295 CNS
[18] = system: SF-539 CNS
[19] = system: UACC-257 melanoma
[20] = system: M14 melanoma

Compound | growth [1] [%] | growth [2] [%] | growth [3] [%] | growth [4] [%] | growth [5] [%] | growth [6] | growth [7] | growth [8] [%] | growth [9] [%] | growth [10] | growth [11] | growth [12] | growth [13] [%] | growth [14] [%] | growth [15] | growth [16] [%] | growth [17] [%] | growth [18] [%] | growth [19] [%] | growth [20]
Cc1cc(C)n(Cc2cc(C(C)(C)C)cc(C(C)(C)C)c2)c(=O)c1C#N | 101 | 93.3 | 92.5 | 96.3 | 93.9 | 86% | 83.9% | 98 | 93.5 | 110% | 103% | 88.1% | 82.4 | 82.5 | 101% | 94.8 | 85.9 | 90.8 | 102 | 89.8%
C=C(C)[C@@H]1CC[C@]2(C(=O)N3CCN(C)CC3)CC[C@]3(C)[C@H](CC[C@@H]4[C@@]5(C)C/C(=C/c6ccc(C(F)(F)F)cc6)C(=O)C(C)(C)[C@@H]5CC[C@]43C)[C@@H]12 | 99.2 | 101 | 96.5 | 96.6 | 97.9 | 78.1% | 94.4% | 92.6 | 90.3 | 105% | 104% | 72.9% | 90.8 | 94.9 | 97.4% | 92.8 | 101 | 88.6 | 98.5 | 94.8%
Cc1ccc(S(=O)(=O)Nc2ccc(-c3cc(-c4cccc(F)c4)c(C#N)c(N)n3)cc2)cc1 | 55.3 | 36.7 | 72.2 | 53.1 | 93.3 | -39.3% (active) | -71.4% (active) | 33 | 13.4 | 23.9% | 49.4% | 2.53% (active) | 44.4 | 20.6 | -18.2% (active) | 47 | 78.9 | 24 | 41.9 | -8.83% (active)
CCC(=O)c1c(C)[nH]c(C)c1C | 94 | 101 | 94.6 | 77.8 | 55.5 | 107% | 56.2% | 86.2 | 99.2 | 89.4% | 0.904% (active) | 110% | 116 | 95.8 | 80.4% | 90.7 | 68.3 | 105 | 99 | 90.4%
CCCCCC1CCCCN1C(=O)OCC (stereo not given) | 106 | 122 | 112 | 117 | 108 | 75.9% | 98.2% | 105 | 88.2 | 101% | 105% | 94.9% | 90.9 | 103 | 170% | 99.7 | 123 | 107 | 106 | 97.4%
NCCn1cc(-c2nc(-c3c[nH]c4ncccc34)cs2)c2cc(Br)ccc21 | 81.9 | 80.3 | 80.1 | 78.1 | 14.9 | 53.6% | 100% | 65.3 | 87.3 | -17.1% (active) | 82.3% | 19.4% | 95.9 | 56.7 | 80.5% | 82.8 | 102 | 84.2 | 95.5 | 87.7%
COC(=O)C(Cc1ccccc1)n1cc(COc2nc(Cl)nc(Nc3ccc(Cl)cc3)n2)nn1 (stereo not given) | 92.5 | 99.8 | 95.3 | 95 | 101 | 105% | 88.2% | 102 | 98.9 | 117% | 81.5% | 90.6% | 89.4 | 94 | 101% | 97.8 | 101 | 97.4 | 94.7 | 91.5%
